Assay outcomes (PubChem)
Compounds with a hit are over-represented: about 1.2% of the library has one in this group of screens.
RGS4-Gao reg: human RGS4-Galphao interaction regulation; P09471; Multiplexed bead flow cytometry, RGS4-Galphao binding; actives lie on both sides; binding response (% of control), % at 10 µM; 220,000 compounds, 0.33% hits; AID 1415; in the data active means binding response below about 49% or above about 150%; inactive means in between;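 further: fluorescent Galphao activated with aluminum fluoride binding bead-coupled RGS4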
Target sequence (P09471 whole entry, looked up): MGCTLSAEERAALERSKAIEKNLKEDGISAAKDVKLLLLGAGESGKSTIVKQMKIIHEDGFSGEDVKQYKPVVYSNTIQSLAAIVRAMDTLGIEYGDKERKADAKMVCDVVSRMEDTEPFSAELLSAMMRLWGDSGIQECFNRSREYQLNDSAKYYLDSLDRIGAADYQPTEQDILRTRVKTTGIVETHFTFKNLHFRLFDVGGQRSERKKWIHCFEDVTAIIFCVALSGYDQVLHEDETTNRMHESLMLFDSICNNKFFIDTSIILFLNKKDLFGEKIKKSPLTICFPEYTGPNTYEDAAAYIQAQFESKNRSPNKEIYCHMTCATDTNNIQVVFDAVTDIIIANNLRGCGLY
GSH fluor: GSH bead compound fluorescence profile; GSH beads flow cytometry, compound fluorescence 488/530 nm; active compounds read high; fluorescence (KMESF) at 10 µM; 190,000 compounds, 0.25% hits; AID 1776; in the data active means fluorescence above about 89;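 further: glutathione beads carrying GST-tagged Bcl family fusion proteins plus one bare bead set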
RGS8-Gao reg: human RGS8-Galphao interaction regulation. P09471. multiplexed bead flow cytometry, RGS8-Galphao binding; actives lie on both sides. response (percent of control binding), % at 10 µM. 220,000 compounds, 0.34% hits; in the data active means response below about 60% or above about 140%; inactive means in between;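 further: Galphao activated as the GDP aluminium fluoride complex binding bead-coupled RGS8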
RGS16-Gao HTS: regulators of human RGS16-Galphao interaction | O15492+P09471 | bead-based flow cytometry RGS16-Galphao binding, fluorescence; actives lie on both sides | binding response (% of control), % at 10 µM | 220,000 compounds, 0.38% hits | AID 1441; call rule not given here;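 further: Galphao activated by GDP with aluminum fluoride before binding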
Target sequence (O15492 whole entry, looked up): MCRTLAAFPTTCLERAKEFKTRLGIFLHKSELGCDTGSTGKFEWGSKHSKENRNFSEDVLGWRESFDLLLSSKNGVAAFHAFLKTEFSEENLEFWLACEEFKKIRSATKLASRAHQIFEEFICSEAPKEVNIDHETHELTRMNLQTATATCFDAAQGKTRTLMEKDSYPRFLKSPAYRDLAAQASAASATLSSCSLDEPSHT
Target sequence (P09471 whole entry, looked up): as the sequence (P09471 whole entry, looked up) above
Avidin fluor: avidin bead compound fluorescence profile; Avidin beads, compound fluorescence 488/530 nm, flow cytometry; active compounds read high; fluorescence (KMESF) at 10 µM; 220,000 compounds, 0.38% hits; in the data active means fluorescence above about 47
RGS7-Gao reg: modulates binding of RGS7 to human Galphao; 220,000 compounds, 0.35% hits; Multiplexed bead flow cytometry; actives lie on both sides; binding response (% of control), % at 10 µM; in the data active means binding response below about 49% or above about 150%; inconclusive means no clear call, values can overlap the other calls; inactive means in between;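 further: fluorescent Galphao held in activated GDP-AlF4 state binding bead-coupled RGS7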
Of the large screens only hits and unclear results are named; the others gave an inactive call; [ ] = another dose, or the depositor's remark.

S=C1COC(c2ccccc2)N1c1ccccc1 (stereo not drawn)	GSH fluor 142
CC(=O)c1cccc(NC(=O)C(C)N2CCc3ccccc3C2)c1 (stereo not drawn)	RGS7-Gao reg inconclusive (no result: GSH fluor, Avidin fluor)
Cc1[nH]cnc1CSCCN	none
COc1ccc(N2C(=O)C3CCCN3C2=O)cc1 (stereo not drawn)	Avidin fluor 65
CC1Cc2ccccc2N1C(=O)CCS(=O)(=O)c1cccs1 (stereo not drawn)	RGS4-Gao reg 222.1[activator], GSH fluor 150, RGS8-Gao reg 147.7[activator], Avidin fluor 125, RGS7-Gao reg 322.5[activator]
CC(=O)c1cc(F)c(N2CCN(C(=O)COc3ccc(F)cc3)CC2)cc1C	GSH fluor 93
Cc1ccc(OCC(=O)N2CCCc3ccccc32)cc1	GSH fluor 140
COc1ccc(C(=O)NCc2nnc(SCC(=O)N3CCC(C)CC3)o2)cc1	none
COc1ccc(NC(=O)CSc2ccc3c4c(cccc24)C(=O)c2ccccc2-3)cc1	Avidin fluor 49
Cc1ccc2[nH]c(=O)c(CN(C(=O)c3cccc([N+](=O)[O-])c3)C(C)C)cc2c1	RGS7-Gao reg inconclusive (no result: GSH fluor)
COc1nc(Nc2ccc(C(C)=O)cc2)nc(OC)n1	RGS4-Gao reg 188[activator], Avidin fluor 76
CCn1c(SCC(=O)N2CCN(c3ccccc3)CC2)nnc1-c1ccncc1	GSH fluor 148
CCOc1ccccc1NC(=O)N1C2CCCC1CC(NC(=O)C1CC1)C2 (stereo not drawn)	GSH fluor 96
CN(C(=O)Nc1cccc(C(F)(F)F)c1)C1CCCCC1	RGS7-Gao reg inconclusive (no result: GSH fluor)
CC(C)(C)c1ccc(N=C2SCC(=O)N2Cc2cccs2)cc1	RGS7-Gao reg inconclusive (no result: GSH fluor)
CC(=O)NC1C2CN3CCN(C2)CC1(Cc1ccccc1)C3 (stereo not drawn)	none
CCCCc1ccc(NC(=S)NCCN2CCOCC2)cc1	none
C=CCNS(=O)(=O)c1cccc(C(C)=O)c1	none
CC(C)N1CCc2c(sc(NC(=O)c3nc4ccccc4s3)c2C(N)=O)C1	none
O=C(CSc1nc2ccccc2o1)N1CCCC1	GSH fluor 260
O=C(CN1C(=O)NC2(CCCC2)C1=O)N1CCN(C(=O)c2ccco2)CC1	none
COc1ccc(N(C(=O)Cn2nnc3ccccc32)C(C(=O)NCc2ccco2)c2ccc(C)o2)cc1 (stereo not drawn)	GSH fluor 252
Cc1cccc(C)c1NC(=O)COc1cccc(/C=N/NC(=O)C(=O)NCc2ccccc2)c1	Avidin fluor 57
Cc1ccc(CC23CN4CCN(CC(C4)C2O)C3)c(C)c1 (stereo not drawn)	Avidin fluor 69
CC(C)Cc1cc(C(=O)N2CCC(N3CCC(C(=O)NC4CC4)CC3)CC2)n[nH]1	none
Cc1nnc(NC(=O)c2ccc(C)c(S(=O)(=O)N3CCOCC3)c2)s1	none
COc1ccc(/C=C/C(=O)c2ccccc2O)cc1	RGS4-Gao reg 159.0[activator], Avidin fluor 69
O=C(CCCOc1ccc(Cl)cc1Cl)N1CCCc2ccccc21	GSH fluor 250
CCCn1c(N2CCN(C)CC2)nc2c1c(=O)[nH]c(=O)n2C	none
COc1cc(C(=O)COC(=O)CNC(=O)C2CCCCC2)cc(OC)c1OC	Avidin fluor 53
CN(CCO)C(=O)c1cccc2c1-c1ccccc1C2=O	GSH fluor 259
CN1C(=O)c2ccccc2Sc2ccc(NC(=O)NC3CC3)cc21	Avidin fluor 92
Cc1ccc(C(C(=O)NCC2CCCO2)N(Cc2ccccc2)C(=O)c2ccc(-c3ccccc3)[nH]2)o1 (stereo not drawn)	none
COc1ccc(C(=O)OCCN2CCOCC2)cc1	GSH fluor 96
NS(=O)(=O)c1ccc(CCNC(=O)CN2CCCCCC2)cc1	none
COc1cc(C(=O)NNC(=S)NC(=O)c2ccc(Cl)cc2)cc(OC)c1OC	GSH fluor 446
Cc1cc(Oc2ccc([N+](=O)[O-])cc2)nc(N2CCOCC2)n1	RGS7-Gao reg inconclusive (no result: GSH fluor)
O=C(NCc1ccccc1Cl)c1ccc(-c2ccccc2)cc1	none
OC[C@@H]1CCCN1Cc1cn(-c2ccccc2)nc1-c1ccc2c(c1)OCO2	none
CCCc1cc(C(=O)N2CCN(C(c3ccccc3)c3ccccc3)CC2)no1	none
COc1ccc(S(=O)(=O)NCc2ccc(C)cc2)cc1	GSH fluor 263
C=CCn1c(-c2ccc(C)cc2)nc2ccccc21	Avidin fluor 47
CCOc1ccccc1N1C(=O)CC(Nc2ccc(N3CCOCC3)cc2)C1=O (stereo not drawn)	GSH fluor 245
CN1CCN(c2ccc(Cl)cc2NC(=O)C2COc3ccccc3O2)CC1 (stereo not drawn)	GSH fluor 264
O=C(/C=C/c1cc([N+](=O)[O-])ccc1OC(F)F)NCc1ccc(Cl)cc1	GSH fluor 264
CCCN(CCC)C1CC(=O)N(Cc2ccccc2)C1=O (stereo not drawn)	Avidin fluor 58
O=C1c2ccncc2C(=O)N1CO	RGS4-Gao reg -31.1, RGS8-Gao reg 8.6, RGS16-Gao HTS -19.9, RGS7-Gao reg -10.4
CC(C)Nc1c(N)c(=O)oc2ccccc12	GSH fluor 253
O=C(O)c1ccc(NCCc2ccc(Cl)cc2)c([N+](=O)[O-])c1	none
CCOC(=O)c1c(NC(=O)Cn2nc(C(=O)O)c3ccccc3c2=O)sc(CC)c1C	RGS7-Gao reg inconclusive
O=C(NCc1ccco1)C1CC2CCC1C2 (stereo not drawn)	GSH fluor 246
CCOc1ccc2[nH]c(=O)c(C(c3nnnn3C3CCCCC3)N3CCN(CC)CC3)cc2c1 (stereo not drawn)	Avidin fluor 76
OCCC1CN(CC(c2ccccc2)c2ccccc2)CCN1C1CCCC1 (stereo not drawn)	none
C=CCOc1cccc(/C=N/NC(=O)CN(c2cc(Cl)ccc2OC)S(=O)(=O)c2ccc(C)c([N+](=O)[O-])c2)c1	GSH fluor 196
CCn1nnc(NC(=O)c2cccnc2Cl)n1	GSH fluor 259
CC(=O)N1CSCC1C(=O)NNS(=O)(=O)c1cccc(C(F)(F)F)c1 (stereo not drawn)	RGS7-Gao reg inconclusive (no result: GSH fluor)
CCN(CC)c1ccc(NC(=O)Cn2nnc(-c3cccc(OC)c3OC)n2)c(C)c1	GSH fluor 266
Cc1cc(C(=O)OCc2nnc(-c3ccccc3)o2)c(C)n1-c1ccccc1	GSH fluor 261
Cc1cc2nc(-c3ccc(SCC(=O)Nc4ccc5c(c4)OCCO5)nc3)[nH]c2cc1C	Avidin fluor 53
Nc1nc2ccc(O)cc2s1	GSH fluor 187
O=S(=O)(Cc1noc(-c2ccc(Cl)cc2)n1)Cc1ccco1	RGS7-Gao reg inconclusive (no result: GSH fluor)
CCOC(=O)c1[nH]c(C)c(CN(C(C)=O)c2ccc(OCC)cc2)c1C	none
COC(=O)c1sc2ccccc2c1N	none
